According to PubChem BioAssay (Tox21):
Results filed as inconclusive are left out. Calls of active or inactive are those of the source. Calls come from the whole dose curve; as a rule, active = well fitted inhibition curve with a large enough effect in the repeat runs; inconclusive = weak or mixed curves; inactive = flat fitted curve, though single readings scatter.

The compounds below were run against Voltage-gated inwardly rectifying potassium channel KCNH2 (Homo sapiens) (UniProt Q12809) (assay: Human Ether-a-go-go-Related Gene (hERG) channel small molecule antagonists: fluorescence cell-based qHTS assay (AID 1671200; note: nearly all actives have a fitted effect of over 50% in size)). Settings: hERG-U2OS cells, FluxOR thallium flux fluorescence; series mostly up to 76.8 µM; activity change, negative = inhibition: at the top concentration.
From the text: National Center for Advancing Translational Sciences [NCATS]
U.S. Environmental Protection Agency [EPA]
National Institutes of Environmental Health Sciences [NIEHS]
National Toxicology Program [NTP]
U.S. Food and Drug Administration [FDA]
Mutations in the hERG channel cause Long QT (LQT) syndrome. LQT syndrome is a cardiac disorder which can cause ventricle arrhythmia and sudden death. Additionally, compounds which block the hERG channel can cause acquired LQT syndrome. Several FDA approved drugs have been removed from the market due to their hERG blocking activity. A cell-based hERG channel inhibition assay can be used to screen chemical compounds that inhibit hERG channel. This assay measures hERG channel activity using thallium ions as surrogate ions to measure potassium into the cells.
Tox21 Assay Protocol Summary:
hERG-U2OS cells were resuspended in culture medium and dispensed into 1536-well, black wall/clear-bottom plates at 1000cells/well/3uL using a Multidrop Combi dispenser (Thermo Fisher, Waltham, MA). After plates were incubated at 37 C overnight, 3 uL of Loading Buffer provided by FluxOR II Potassium Ion Channel Assay kit (Thermo, Carlsbad, CA) was added to each well. The assay plates were then incubated at room temperature in the dark for 1h. […] After the assay plates were incubated at room temperature for 10 min, 1 uL of Stimulus Buffer provided by FluxOR II Potassium Ion Channel Assay kit was added into each well and fluorescence intensity (480nm excitation/540nm emission) was continuously measured for 2 min at 1 second intervals using a Functional Drug Screening System (FDSS) 7000EX kinetic plate reader (Hamamatsu, Japan).
% is set by controls: 0 for no effect and ±100 for the full control effect.

Chain of Voltage-gated inwardly rectifying potassium channel KCNH2 (Homo sapiens) (Q12809 whole entry, looked up): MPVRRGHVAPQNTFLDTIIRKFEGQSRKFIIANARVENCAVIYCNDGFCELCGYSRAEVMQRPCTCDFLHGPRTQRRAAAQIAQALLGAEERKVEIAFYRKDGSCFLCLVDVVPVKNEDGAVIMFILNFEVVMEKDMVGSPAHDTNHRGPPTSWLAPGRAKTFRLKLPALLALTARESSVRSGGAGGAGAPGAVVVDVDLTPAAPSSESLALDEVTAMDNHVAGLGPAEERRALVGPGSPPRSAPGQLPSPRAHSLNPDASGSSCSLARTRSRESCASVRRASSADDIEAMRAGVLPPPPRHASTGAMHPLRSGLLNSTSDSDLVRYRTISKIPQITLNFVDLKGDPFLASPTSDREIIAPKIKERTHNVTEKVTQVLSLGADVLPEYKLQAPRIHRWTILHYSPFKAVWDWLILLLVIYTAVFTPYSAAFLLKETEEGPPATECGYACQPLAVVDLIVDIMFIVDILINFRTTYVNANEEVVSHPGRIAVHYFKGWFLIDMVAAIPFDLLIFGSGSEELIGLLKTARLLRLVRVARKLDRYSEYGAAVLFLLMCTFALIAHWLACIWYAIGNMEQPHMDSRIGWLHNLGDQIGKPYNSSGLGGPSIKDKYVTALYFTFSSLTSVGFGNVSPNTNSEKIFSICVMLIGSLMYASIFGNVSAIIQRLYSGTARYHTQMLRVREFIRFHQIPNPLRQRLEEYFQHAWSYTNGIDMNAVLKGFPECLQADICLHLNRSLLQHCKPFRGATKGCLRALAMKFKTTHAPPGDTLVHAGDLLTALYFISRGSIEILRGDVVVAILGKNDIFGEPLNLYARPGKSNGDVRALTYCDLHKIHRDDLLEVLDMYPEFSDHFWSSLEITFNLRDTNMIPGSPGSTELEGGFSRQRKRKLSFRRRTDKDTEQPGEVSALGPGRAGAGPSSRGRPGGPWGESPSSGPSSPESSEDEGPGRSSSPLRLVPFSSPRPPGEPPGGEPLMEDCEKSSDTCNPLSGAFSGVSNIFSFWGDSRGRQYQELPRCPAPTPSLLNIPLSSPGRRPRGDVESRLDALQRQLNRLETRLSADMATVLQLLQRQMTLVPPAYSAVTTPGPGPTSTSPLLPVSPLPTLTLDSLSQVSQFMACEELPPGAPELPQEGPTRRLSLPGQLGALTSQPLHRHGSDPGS

Structure (SMILES) | activity change, negative = inhibition
O/N=C/C=N/O | -2.27% (inactive)
CCN1CCCC1CN (stereo not given) | -0.53% [at 35.3 µM] (inactive)
CO[Si](CCCn1c(=O)n(CCC[Si](OC)(OC)OC)c(=O)n(CCC[Si](OC)(OC)OC)c1=O)(OC)OC | 2.41% [at 35.3 µM] (inactive)
CN1CCOC(c2ccccc2)c2ccccc2C1 (stereo not given) | 1.22% [at 35.3 µM] (inactive)
C=C(C)[C@@H]1CC=C(C)C(=O)C1 | 0.756% (inactive)
CC1(C)O[C@H]2CC(=O)OC[C@]23[C@H]2CC[C@@]4(C)[C@H](c5ccoc5)OC(=O)[C@H]5O[C@]54[C@]2(C)C(=O)C[C@@H]13 | -10.2% [at 35.3 µM] (inactive)
COC(=O)c1ccccc1C(=O)O | 0.858% (inactive)
CC(C)c1ccc(C=O)cc1 | 4.73% (inactive)
CNCCS(=O)(=O)O | 5.37% (inactive)
CCCCCC/C=C/C(=O)OC | 0.674% (inactive)
CCC(=O)Oc1ccc2c(c1)CC[C@@H]1[C@@H]2CC[C@@]2(C)[C@H]1C[C@@H](OC(=O)CC)[C@@H]2OC(=O)CC | -25.8% [at 35.3 µM] (inactive)
O=[N+]([O-])c1c(Cl)cc(Cl)cc1Cl | 4.49% (inactive)
Cc1ccc(C(C)NC(=O)[C@@H](NC(=O)OC(C)C)C(C)C)cc1 (stereo not given in full) | -5.92% (inactive)
CN(C)CC/C=C1/c2ccccc2COc2ccc(CC(=O)O)cc21 | 1.9% [at 35.3 µM] (inactive)
CCO | 1.38% (inactive)
C=CCSSCCC | 8.98% (inactive)
CCCCOC(=O)C(C)O (stereo not given) | 4.34% (inactive)
CC1=NN(c2ccc(S(=O)(=O)O)cc2)C(=O)C1 | 1.22% (inactive)
[O-][n+]1cccc(/C(Cl)=N/OC[C@@H](O)CN2CCCCC2)c1 | 0.681% [at 35.3 µM] (inactive)
[O]=[Mo](=[O])=[O] | -1.28% [at 15.8 µM] (inactive)

Structure (SMILES) | activity change, negative = inhibition
O=C1OCCO1 | -6.48% (inactive)
CCCSSCCC | -7.68% (inactive)
O=C(CN1CCNCC1)NC1CCCCC1 | -14% [at 35.3 µM] (inactive)
Fc1ccccc1 | 4.62% (inactive)
OCC(O)CN1CCN(c2ccccc2)CC1 (stereo not given) | -1.6% [at 35.3 µM] (inactive)
Cc1cccc(Cl)c1 | 2.95% (inactive)
C=C(C)C1CC=C(C)C(=O)C1 (stereo not given) | 3.82% (inactive)
O=C1NC(c2ccccc2)(c2ccccc2)C(=O)N1COP(=O)(O)O | 1.45% [at 35.3 µM] (inactive)
CCCCCc1cccc(=O)o1 | -8.43% (inactive)
Cc1ccc(C(=O)O)cc1[N+](=O)[O-] | 13.1% (inactive)
COc1nc(N)nc2nc[nH]c12 | 4.59% (inactive)
c1ccc2cnccc2c1 | -11.4% (inactive)
CC1(C)Oc2ccc(C#N)cc2[C@@H](N2CCCC2=O)[C@@H]1O | 0.312% [at 35.3 µM] (inactive)
CC(C)C1OCCN1CCOC(=O)NCCCCCCNC(=O)OCCN1CCOC1C(C)C (stereo not given) | 2.85% (inactive)
CCOc1cccc(N)c1 | 1.22% (inactive)
Cc1ccc(N)cc1S(=O)(=O)O | 2% (inactive)
Cn1c(=O)c2[nH]c(Br)nc2n(C)c1=O | 2.03% [at 35.3 µM] (inactive)
O=C(O)[C@H](O)c1ccccc1 | 4.79% [at 35.3 µM] (inactive)
CN(C)CCN(C)CCO | 0.409% (inactive)
CC(C)=CCC/C(C)=C/COC=O | -5.3% (inactive)
